# Measurements from PubChem BioAssay (EPA / NIEHS).
# The source made the active and inactive calls. The calls were made as follows: active = hit-call score of the fitted dose curve at least 0.9, where 1 is the maximum; inactive = score below 0.9.
# Target: Hepatocyte nuclear factor 3-beta (Homo sapiens) (UniProt Q9Y261)
# Experiment: ATG_FoxA2_CIS: Attagene CIS-FACTORIAL HepG2 Assay for human Forkhead box A2 (FOXA2) (AID 2282942)
# Settings: HepG2 cis-reporter transcription factor activity, 24 h; actives raise or lower the signal
# Protocol: ATG_CIS is a cell-based, multiplexed-readout assay that uses HepG2, a human liver cell line, with measurements taken at 24 hours after chemical dosing in a 24-well plate.ATG_FoxA2_CIS is one of 52 assay component(s) measured or calculated from the ATG_CIS assay. It is designed to make measurements of mRNA induction, a form of inducible reporter, as detected with fluorescence intensity signals by Reverse transcription polymerase chain reaction (RT-PCR) and Capillary electrophoresis technology.Data from the assay component ATG_FoxA2_CIS was analyzed into 1 assay endpoint. This assay endpoint, ATG_FoxA2_CIS, was analyzed with bidirectional fitting relative to DMSO as the negative control and baseline of activity. Using a type of inducible reporter, measures of mRNA for gain or loss-of-signal activity can be used to understand the reporter gene at the transcription factor-level as they relate to the gene FOXA2. Furthermore, this assay endpoint can be referred to as a primary readout, because this assay has produced multiple assay endpoints where this one serves a reporter gene function. To generalize the intended target to other relatable targets, this assay endpoint is annotated to the dna binding intended target family, where the subfamily is forkhead box protein.
# Human liver HepG2 cells are transiently transfected with multiple reporter transcription units (MRTUs) in 6-well plates using FuGene 6 reagent (Roche; 3 ml FuGene/1 mg DNA). The MRTU constructs are regulated by a cis-regulating element (promoter). […] A major difference between the CIS and TRANS system is that in CIS activities of endogenous TFs are measured, whereas the TRANS assay evaluates changes in activities of exogenous, chimeric NR-Gal4 proteins. […] At the end of 24 hour incubation, total RNA was isolated using TriZol reagent (Invitrogen). The isolated RNA is then reverse-transcribed using oligo(dT) primer and Mo-MLV reverse transcriptase (Invitrogen) with DNAse I (Ambion) treatment for 30 min. The one-tenth of the produced cDNA was amplified by PCR using Taq DNA polymerase (Invitrogen) and two reporter sequence-specific primers. The PCR products were fluorescently labeled by primer extension with 6-arboxyfluorescein (6-FAM) 5'-labeled reporter sequence-specific primer (2 min at 95 C, 20 s at 68 C and 10 min at 72 C) and these products were digested with 5U of HpaI (New England Biolabs) for 2h at 37 C. The fragments were purified using Qiaquick PCR columns (Qiagen), analyzed on an ABI 3130xL genetic analyzer (Applied Biosystems) with peak positions identified by using a set of X-rhodamine (ROX)-labeled MapMarker1000 molecular weight standards (BioVentures). The raw capillary electrophoresis data was processed using Attagraph software (Attagene).
# Chain of Hepatocyte nuclear factor 3-beta (Homo sapiens) (Q9Y261 whole entry, looked up): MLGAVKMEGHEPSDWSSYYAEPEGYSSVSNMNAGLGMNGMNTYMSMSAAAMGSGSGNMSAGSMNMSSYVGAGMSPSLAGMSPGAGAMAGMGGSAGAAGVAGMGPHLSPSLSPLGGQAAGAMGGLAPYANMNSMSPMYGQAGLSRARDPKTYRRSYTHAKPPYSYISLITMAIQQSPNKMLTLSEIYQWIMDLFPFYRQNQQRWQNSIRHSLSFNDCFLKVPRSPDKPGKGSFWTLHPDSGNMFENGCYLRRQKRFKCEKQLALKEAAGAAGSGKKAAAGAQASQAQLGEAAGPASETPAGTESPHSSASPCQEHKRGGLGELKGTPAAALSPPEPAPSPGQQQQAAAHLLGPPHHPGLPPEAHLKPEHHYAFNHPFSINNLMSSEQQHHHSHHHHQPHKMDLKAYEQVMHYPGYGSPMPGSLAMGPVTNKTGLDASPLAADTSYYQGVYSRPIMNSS
Structure (SMILES),outcome,AC50
CCOCCOCC,inactive,
CCOC=O,inactive,
Cc1cc(C(C)(C)C)c(O)c(C(C)(C)C)c1,inactive,
CCCCCCCCC(C)=O,inactive,
CCCCCCCCCCCCCC[n+]1ccccc1,,18.2 µM (active)
NCCN,inactive,
CCc1ccccc1O,inactive,
C=C(c1ccc(C(=O)O)cc1)c1cc2c(cc1C)C(C)(C)CCC2(C)C,inactive,
Cc1ccc(C)c(S(=O)(=O)O)c1,inactive,
OCC(F)(F)C(F)(F)C(F)(F)C(F)(F)C(F)(F)C(F)(F)C(F)(F)C(F)(F)C(F)(F)C(F)(F)C(F)(F)F,inactive,
O=C(Nc1cccc([N+](=O)[O-])c1)c1cc2ccccc2cc1O,inactive,
CC(C)(O)C(=O)c1ccccc1,inactive,
CCCCCCCCCCCCCCCC(=O)OC,inactive,
Oc1cc2ccccc2cc1O,inactive,
CC=O,inactive,
CC(=O)Nc1ccc(S(N)(=O)=O)cc1,inactive,
O=C(c1cc(O)c(O)c(O)c1)c1ccc(O)c(O)c1O,inactive,
CC(C)C=O,inactive,
Clc1ccc2c(Cl)ccnc2c1,inactive,
COc1ccc(C#N)cc1,inactive,

Structure (SMILES),outcome,AC50
CC1=NN(c2ccccc2)C(=O)C1,inactive,
CCOC(=O)CN[C@@H](C(=O)N1CC[C@H]1C(=O)NCc1ccc(/C(N)=N/O)cc1)C1CCCCC1,inactive,
O=CC(F)(F)C(F)(F)C(F)(F)C(F)F,inactive,
CCCCCC(C)OC(=O)COc1ccc(Cl)c2cccnc12 (stereo not given),inactive,
CCOC(C)=O,inactive,
CCc1cccc(CC)c1NC(=O)C(=O)O,inactive,
C=CC(=O)OCCN(CC)CC,inactive,
Cc1cc(=O)oc2cc(O)ccc12,inactive,
FCOC(C(F)(F)F)C(F)(F)F,inactive,
O=S(=O)(c1ccc(OCc2ccccc2)cc1)c1ccccc1O,inactive,
Cc1cc(Cc2cc(C)cc(C(C)(C)C)c2O)c(O)c(C(C)(C)C)c1,,128 µM (active)
CCCC=O,inactive,
FC(F)=C(F)C(F)(F)C(F)(F)C(F)(F)C(F)F,inactive,
CCCCCCCCCCCC[N+](C)(C)CCCCCCCCCCCC,inactive,
O=C1NS(=O)(=O)c2ccccc21,inactive,
COC(=O)C(F)(F)C(F)(F)C(F)(F)F,inactive,
CCCCN(C)C,inactive,
COc1cc([N+](=O)[O-])ccc1N,inactive,
C=CC(F)(F)C(F)(F)C(F)(F)C(F)(F)F,inactive,
c1cc[nH]c1,inactive,
